Measured values taken from article PMC7862700, “An all-to-all approach to the identification of sequence-specific readers for epigenetic DNA modifications on cytosine”.

Each sequence was assayed against T1, ETV3 (Homo sapiens, UniProt P41162-2 1-143) (assay: DAPPL (digital affinity profiling via proximity ligation, sequencing); 10 mM Tris-HCl pH 7.5, 50 mM NaCl, 1 mM DTT, 4% glycerol, room temperature, 30 min; GST-TFs on glutathione beads, 16-mer random dsDNA library, 0.1% formaldehyde crosslink after washing; high values mean tight binding). Conditions: protein: recombinant; tags: N-terminal GST; dsDNA, one strand shown.
T1 sequence: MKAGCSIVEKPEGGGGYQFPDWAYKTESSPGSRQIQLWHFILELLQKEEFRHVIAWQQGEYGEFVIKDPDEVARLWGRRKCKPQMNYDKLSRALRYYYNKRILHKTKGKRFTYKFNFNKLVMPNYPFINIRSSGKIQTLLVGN
Procedure, shortened: (§1)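 Yeast served to express human transcription factors as GST fusions, which were then captured on glutathione beads and labelled with DNA barcodes. Pooled with a tag-only sample, they were incubated with 200 nmole of a 16-mer random double-stranded DNA library for 30 min at room temperature in Tris/NaCl/DTT/glycerol buffer, washed, crosslinked with 0.1% formaldehyde, ligated by proximity, amplified by PCR and sequenced. Dividing each hexamer's read frequency for a factor by its frequency for the tag-only sample gives the binding signal.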
With TCATTC the binding signal was 1.21 fold enrichment (6-mer frequency, TF over GST control).
In the case of TACCCT, the binding signal is reported as 1.25 fold enrichment (6-mer frequency, TF over GST control).
TAAGAA was tested, and the binding signal was 1.07 fold enrichment (6-mer frequency, TF over GST control).
For GATATA, the binding signal was 1.09 fold enrichment (6-mer frequency, TF over GST control).
TGTTAT was tested, and the binding signal was 1.32 fold enrichment (6-mer frequency, TF over GST control).
In the case of CCTACG, the binding signal is reported as 1.38 fold enrichment (6-mer frequency, TF over GST control).
With ACTACG the binding signal was 1.35 fold enrichment (6-mer frequency, TF over GST control).
TCCAAG was tested, and the binding signal was 1.06 fold enrichment (6-mer frequency, TF over GST control).
In the case of AACTGC, the binding signal is reported as 1.39 fold enrichment (6-mer frequency, TF over GST control).
With ATTACA the binding signal was 1.04 fold enrichment (6-mer frequency, TF over GST control).
For TAATTC, the binding signal was 1.51 fold enrichment (6-mer frequency, TF over GST control).
TGCTCC was tested, and the binding signal was 1.37 fold enrichment (6-mer frequency, TF over GST control).
With AAATTG the binding signal was 1.28 fold enrichment (6-mer frequency, TF over GST control).
TATCCT was tested, and the binding signal was 1.8 fold enrichment (6-mer frequency, TF over GST control).
For CCGAAC, the binding signal was 1.18 fold enrichment (6-mer frequency, TF over GST control).
With CATACT the binding signal was 1.36 fold enrichment (6-mer frequency, TF over GST control).
In the case of TTTCCG, the binding signal is reported as 4.06 fold enrichment (6-mer frequency, TF over GST control).
With CCCATA the binding signal was 1.21 fold enrichment (6-mer frequency, TF over GST control).
For AGCTAC, the binding signal was 1.17 fold enrichment (6-mer frequency, TF over GST control).
For ATCCCT, the binding signal was 1.21 fold enrichment (6-mer frequency, TF over GST control).

What follows are sequences tested against ETV6 (Homo sapiens, UniProt P41212 1-452) in the same assay as above. Conditions: protein: recombinant; tags: N-terminal GST; dsDNA, one strand shown.
Chain of ETV6 (P41212 whole entry): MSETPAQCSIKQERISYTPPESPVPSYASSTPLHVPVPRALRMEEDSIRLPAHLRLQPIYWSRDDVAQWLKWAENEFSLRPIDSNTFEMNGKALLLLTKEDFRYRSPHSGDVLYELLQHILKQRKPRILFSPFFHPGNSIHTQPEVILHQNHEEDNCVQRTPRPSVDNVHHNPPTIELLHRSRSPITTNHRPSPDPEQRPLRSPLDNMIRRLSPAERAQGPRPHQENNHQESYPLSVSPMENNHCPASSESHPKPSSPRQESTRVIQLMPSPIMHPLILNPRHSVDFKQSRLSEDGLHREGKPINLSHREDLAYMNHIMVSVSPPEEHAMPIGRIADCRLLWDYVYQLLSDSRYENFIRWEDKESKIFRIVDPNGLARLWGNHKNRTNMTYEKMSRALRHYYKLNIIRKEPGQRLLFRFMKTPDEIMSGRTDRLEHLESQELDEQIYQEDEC
Procedure, shortened: as §1
In the case of ACCTTT, the binding signal is reported as 1.48 fold enrichment (6-mer frequency, TF over GST control).
ATAAAA was tested, and the binding signal was 1.16 fold enrichment (6-mer frequency, TF over GST control).
For CTTATA, the binding signal was 1.33 fold enrichment (6-mer frequency, TF over GST control).
TTCATG was tested, and the binding signal was 1.26 fold enrichment (6-mer frequency, TF over GST control).
For AAACCC, the binding signal was 1.34 fold enrichment (6-mer frequency, TF over GST control).
For AAATAT, the binding signal was 1.43 fold enrichment (6-mer frequency, TF over GST control).
CCTGGA was tested, and the binding signal was 1.44 fold enrichment (6-mer frequency, TF over GST control).
With ATCTTC the binding signal was 1.54 fold enrichment (6-mer frequency, TF over GST control).
For CTGAAC, the binding signal was 1.29 fold enrichment (6-mer frequency, TF over GST control).
For TTTGAT, the binding signal was 1.26 fold enrichment (6-mer frequency, TF over GST control).
In the case of CCTAGC, the binding signal is reported as 1.15 fold enrichment (6-mer frequency, TF over GST control).
In the case of TCCATT, the binding signal is reported as 1.29 fold enrichment (6-mer frequency, TF over GST control).
With CCTTGG the binding signal was 1.24 fold enrichment (6-mer frequency, TF over GST control).
TTTTAA was tested, and the binding signal was 1.27 fold enrichment (6-mer frequency, TF over GST control).
In the case of AATTGT, the binding signal is reported as 1.26 fold enrichment (6-mer frequency, TF over GST control).
TCTGGC was tested, and the binding signal was 1.19 fold enrichment (6-mer frequency, TF over GST control).
In the case of ATGGCC, the binding signal is reported as 1.34 fold enrichment (6-mer frequency, TF over GST control).
For GCGACT, the binding signal was 1.16 fold enrichment (6-mer frequency, TF over GST control).
With ATATCT the binding signal was 1.14 fold enrichment (6-mer frequency, TF over GST control).
With TCCCCC the binding signal was 1.56 fold enrichment (6-mer frequency, TF over GST control).
For TCATTC, the binding signal was 1.24 fold enrichment (6-mer frequency, TF over GST control).
In the case of TACCCT, the binding signal is reported as 1.16 fold enrichment (6-mer frequency, TF over GST control).
For TAAGAA, the binding signal was 1.08 fold enrichment (6-mer frequency, TF over GST control).
With GATATA the binding signal was 1.12 fold enrichment (6-mer frequency, TF over GST control).
TGTTAT was tested, and the binding signal was 1.39 fold enrichment (6-mer frequency, TF over GST control).
In the case of CCTACG, the binding signal is reported as 1.61 fold enrichment (6-mer frequency, TF over GST control).
With ACTACG the binding signal was 1.32 fold enrichment (6-mer frequency, TF over GST control).
With TCCAAG the binding signal was 1.03 fold enrichment (6-mer frequency, TF over GST control).
With AACTGC the binding signal was 1.3 fold enrichment (6-mer frequency, TF over GST control).
In the case of ATTACA, the binding signal is reported as 1.15 fold enrichment (6-mer frequency, TF over GST control).
TAATTC was tested, and the binding signal was 1.53 fold enrichment (6-mer frequency, TF over GST control).
With TGCTCC the binding signal was 1.34 fold enrichment (6-mer frequency, TF over GST control).
For AAATTG, the binding signal was 1.34 fold enrichment (6-mer frequency, TF over GST control).
With TATCCT the binding signal was 1.82 fold enrichment (6-mer frequency, TF over GST control).
CCGAAC was tested, and the binding signal was 1.28 fold enrichment (6-mer frequency, TF over GST control).
CATACT was tested, and the binding signal was 1.26 fold enrichment (6-mer frequency, TF over GST control).
With TTTCCG the binding signal was 4.37 fold enrichment (6-mer frequency, TF over GST control).
With CCCATA the binding signal was 1.31 fold enrichment (6-mer frequency, TF over GST control).
With AGCTAC the binding signal was 1.22 fold enrichment (6-mer frequency, TF over GST control).
For ATCCCT, the binding signal was 1.23 fold enrichment (6-mer frequency, TF over GST control).
